# In PubChem BioAssay:
# The source made the active and inactive calls.
# Experiments:
# [1] = tested on: Plasmodium falciparum Sir2 (PF13_0152, Sir2A); experiment: Plasmodium falciparum Sir2A binding compounds – biochemical, small-molecule microarray, 635 nm fluorescence, primary screen (AID 1098); details: fluorescence 635 nm, higher = more signal;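 note: score merges spot fluorescence intensity with its signal-to-noise ratio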
# [2] = probe aDKK1 binding to arrayed compounds – biochemical, biotinylated probe, 635/667 nm fluorescence, primary screen (AID 1099); details: small-molecule microarray, higher = more signal;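 note: score merges 667nm spot fluorescence with signal to noise across triplicate slides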
# [3] = probe aCHRDL2 binding to arrayed compounds – biochemical, biotinylated probe, 635/667 nm fluorescence, primary screen (AID 1100); details: small-molecule microarray, higher = more signal
# [4] = change in splice reporter luminescence, either direction, cell-based, HEK293, spliceosome inhibition project, primary screen (AID 1101); details: HEK293 splicing luciferase reporter, 24 h, higher = more signal, called active from +8 up or from −8 down;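 note: HEK293 cells carrying a splicing-competent luciferase reporter gene; test concentration not given here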
# [5] = target: Fibroblast growth factor 10 (Homo sapiens) (UniProt O15520); experiment: compounds binding fibroblast growth factor 10 – biochemical, small-molecule microarray, 635 nm fluorescence, primary screen (AID 1102); details: FGF10 binding, fluorescence 635 nm, higher = more signal
# Sequence of Fibroblast growth factor 10 (Homo sapiens) (O15520 whole entry, looked up): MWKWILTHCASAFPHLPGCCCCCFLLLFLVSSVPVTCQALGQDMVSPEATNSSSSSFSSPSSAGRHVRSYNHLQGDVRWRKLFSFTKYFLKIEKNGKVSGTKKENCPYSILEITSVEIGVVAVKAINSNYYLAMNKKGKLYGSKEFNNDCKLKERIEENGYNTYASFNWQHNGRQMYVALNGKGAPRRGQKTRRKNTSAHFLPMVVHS
# [6] = tested on: glycogen synthase kinase-3 (GSK3A per assay name; protocol says GSK3B); experiment: compounds binding glycogen synthase kinase-3 – biochemical, small-molecule microarray, 635 nm fluorescence, GSK3A, primary screen (AID 1103); details: fluorescence 635 nm, higher = more signal; note: the record names both GSK3A and GSK3B
# [7] = target: Epidermal growth factor receptor (Homo sapiens) (UniProt P00533); experiment: compounds binding epidermal growth factor receptor – biochemical, small-molecule microarray, 635 nm fluorescence, primary screen (AID 1104); details: EGFR binding, higher = more signal;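 note: score merges 667 nm emission intensity with spot signal to noise over triplicate slides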
# Sequence of Epidermal growth factor receptor (Homo sapiens) (P00533 whole entry, looked up): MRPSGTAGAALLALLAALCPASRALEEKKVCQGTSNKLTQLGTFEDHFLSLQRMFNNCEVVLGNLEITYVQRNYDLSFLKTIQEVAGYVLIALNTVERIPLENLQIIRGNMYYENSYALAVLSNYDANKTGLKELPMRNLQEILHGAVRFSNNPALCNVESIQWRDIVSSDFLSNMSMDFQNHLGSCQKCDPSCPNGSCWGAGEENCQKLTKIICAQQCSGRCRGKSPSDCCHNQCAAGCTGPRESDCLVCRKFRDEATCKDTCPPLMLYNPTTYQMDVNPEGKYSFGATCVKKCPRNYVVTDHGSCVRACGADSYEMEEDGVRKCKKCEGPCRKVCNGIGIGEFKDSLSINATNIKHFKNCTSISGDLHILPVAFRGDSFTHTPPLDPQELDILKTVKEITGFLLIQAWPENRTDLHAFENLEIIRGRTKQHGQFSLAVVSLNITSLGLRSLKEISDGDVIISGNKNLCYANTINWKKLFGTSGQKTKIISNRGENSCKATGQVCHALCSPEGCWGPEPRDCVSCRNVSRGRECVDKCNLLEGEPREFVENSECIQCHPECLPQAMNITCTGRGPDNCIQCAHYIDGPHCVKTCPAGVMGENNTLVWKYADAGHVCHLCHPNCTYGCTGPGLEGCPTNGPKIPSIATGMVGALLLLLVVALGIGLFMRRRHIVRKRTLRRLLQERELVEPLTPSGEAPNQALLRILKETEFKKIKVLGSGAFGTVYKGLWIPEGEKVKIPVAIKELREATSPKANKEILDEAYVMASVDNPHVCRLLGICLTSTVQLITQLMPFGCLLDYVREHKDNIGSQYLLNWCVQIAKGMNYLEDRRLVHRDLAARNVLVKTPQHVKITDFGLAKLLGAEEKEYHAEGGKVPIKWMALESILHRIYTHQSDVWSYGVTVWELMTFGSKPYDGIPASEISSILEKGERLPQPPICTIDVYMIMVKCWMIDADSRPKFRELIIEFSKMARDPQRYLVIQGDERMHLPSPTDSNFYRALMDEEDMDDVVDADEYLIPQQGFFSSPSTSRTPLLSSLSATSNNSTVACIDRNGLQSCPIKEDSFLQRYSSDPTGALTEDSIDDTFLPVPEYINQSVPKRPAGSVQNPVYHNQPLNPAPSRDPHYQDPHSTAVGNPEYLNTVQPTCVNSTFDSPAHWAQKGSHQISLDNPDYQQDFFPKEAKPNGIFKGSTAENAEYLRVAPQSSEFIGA
# [8] = target: Follistatin-related protein 3 (Homo sapiens) (UniProt O95633); experiment: compounds binding follistatin-related protein 3 – biochemical, small-molecule microarray, 635 nm fluorescence, primary screen (AID 1105); details: FSTL3 binding, higher = more signal;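 note: score merges emission near 667 nm and signal to noise per printed spot across three slides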
# Sequence of Follistatin-related protein 3 (Homo sapiens) (O95633 whole entry, looked up): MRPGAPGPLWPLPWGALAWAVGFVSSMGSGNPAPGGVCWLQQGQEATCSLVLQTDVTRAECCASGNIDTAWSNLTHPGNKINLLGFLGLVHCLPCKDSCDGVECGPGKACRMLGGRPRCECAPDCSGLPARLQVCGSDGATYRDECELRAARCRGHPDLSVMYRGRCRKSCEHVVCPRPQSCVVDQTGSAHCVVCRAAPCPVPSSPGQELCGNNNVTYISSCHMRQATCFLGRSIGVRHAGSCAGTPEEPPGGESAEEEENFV
# [9] = target: Dickkopf-related protein 1 (Homo sapiens) (UniProt O94907); experiment: small molecules binding DKK1 protein – biochemical, small-molecule microarray, 635 nm fluorescence scan, primary screen (AID 1106); details: higher = more signal;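 note: score merges emission near 667 nm with signal to noise over three replicate slides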
# Sequence of Dickkopf-related protein 1 (Homo sapiens) (O94907 whole entry, looked up): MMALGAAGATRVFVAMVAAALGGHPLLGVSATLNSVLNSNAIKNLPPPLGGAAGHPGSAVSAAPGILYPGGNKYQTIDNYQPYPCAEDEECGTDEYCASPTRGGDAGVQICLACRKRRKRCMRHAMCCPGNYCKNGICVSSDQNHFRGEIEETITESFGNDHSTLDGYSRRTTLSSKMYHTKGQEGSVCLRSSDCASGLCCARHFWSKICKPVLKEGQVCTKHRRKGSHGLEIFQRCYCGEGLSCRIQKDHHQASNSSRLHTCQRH
# [10] = tested on: Inhibin beta A chain (activin A); experiment: small molecules binding activin A – biochemical, small-molecule microarray, 635 nm fluorescence scan, primary screen (AID 1107); details: INHBA, higher = more signal;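 note: mouse activin A protein probed at 4.33 µg/mL on printed slides; score merges bound-protein fluorescence near 667 nm with spot signal-to-noise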
# [11] = tested on: Human papillomavirus type 1a protein E7 (residues 44-93); experiment: small molecules binding HPV E7 44-93 – biochemical, small-molecule microarray, residues 44-93, 635 nm fluorescence, primary screen (AID 1108); details: fluorescence 635 nm, higher = more signal;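 note: E7 fragment applied at 1 µg/mL in TBST for 1 h at 4 C; score combines spot fluorescence with its signal to noise ratio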
# [12] = hepatitis C replication reporter changes, two-sided – Huh7 cells, luciferase reporter, HCV replication inhibitor project, primary screen (AID 1109); details: Huh7 HCV replicon luciferase reporter, 48 h; higher = more signal;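 note: huh7 hepatoma cells harbouring a luciferase neomycin HCV replicon reporter; luciferase luminescence as measure of HCV replicon replication; test concentration not given here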
# [13] = target: Left-right determination factor 2 (Homo sapiens) (UniProt O00292); experiment: small molecules binding LEFTY2 protein – biochemical, small-molecule microarray, 635 nm fluorescence scan, primary screen (AID 1110); details: higher = more signal
# Sequence of Left-right determination factor 2 (Homo sapiens) (O00292 whole entry, looked up): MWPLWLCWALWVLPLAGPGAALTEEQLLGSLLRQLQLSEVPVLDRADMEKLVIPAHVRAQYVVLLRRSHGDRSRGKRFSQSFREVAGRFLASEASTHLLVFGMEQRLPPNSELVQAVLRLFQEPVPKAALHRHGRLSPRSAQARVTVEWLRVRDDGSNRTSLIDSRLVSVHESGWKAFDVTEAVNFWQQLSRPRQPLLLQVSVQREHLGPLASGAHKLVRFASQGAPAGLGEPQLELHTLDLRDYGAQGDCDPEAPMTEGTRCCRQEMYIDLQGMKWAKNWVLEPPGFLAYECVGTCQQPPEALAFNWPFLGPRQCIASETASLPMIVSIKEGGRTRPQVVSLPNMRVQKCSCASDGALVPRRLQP
# [14] = target: Calmodulin-1 (Homo sapiens) (UniProt P0DP23); experiment: small molecules binding calmodulin-1 with EGTA – biochemical, small-molecule microarray, Cy5-labelled CALM1, profiling panel (AID 1111); details: Cy5-CALM1 binding fluorescence, higher = more signal;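 note: labelled calmodulin applied in Tris saline Tween buffer holding calcium plus EGTA and DTT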
# [15] = target: Calmodulin-1 (Homo sapiens) (UniProt P0DP23); experiment: small molecules binding Ca-loaded calmodulin-1 – biochemical, small-molecule microarray, Cy5-labelled CALM1, plus calcium, artefact control for SMM control-protein annotation, profiling panel (AID 1112); details: Cy5-CALM1 binding fluorescence, higher = more signal;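 note: score merges spot fluorescence with signal to noise from triplicate slides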
# [16] = probe aWnt5a binding to arrayed compounds – biochemical, biotinylated probe, 635/667 nm fluorescence, primary screen (AID 1113); details: small-molecule microarray, higher = more signal;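 note: score merges 667 nm fluorescence intensity with signal-to-noise per printed feature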
# [17] = probe aShh binding to arrayed compounds – biochemical, biotinylated probe, 635/667 nm fluorescence, primary screen (AID 1114); details: small-molecule microarray, higher = more signal;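 note: probe is biotin-labelled aShh protein from a stem cell growth factor screen; measures binding of labelled protein to compounds printed on the slide; score merges feature fluorescence at 667 nm with signal-to-noise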
# [18] = probe aNog binding to arrayed compounds – biochemical, biotinylated probe, 635/667 nm fluorescence, primary screen (AID 1115); details: small-molecule microarray, higher = more signal;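 note: probe is biotinylated aNog protein used at 0.15 µg/mL for 1 h at 4 C; z-score combines 667 nm fluorescence of each spot with its signal to noise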
# [19] = target: Torsin-1A-interacting protein 1 (Homo sapiens) (UniProt Q5JTV8); experiment: compound microarray binding of lysate hLAP1 – cell lysate, small-molecule microarray, COS7 lysate, 635/667 nm fluorescence, primary screen (AID 1116); details: 635 nm fluorescence, higher = more signal
# Sequence of Torsin-1A-interacting protein 1 (Homo sapiens) (Q5JTV8 whole entry, looked up): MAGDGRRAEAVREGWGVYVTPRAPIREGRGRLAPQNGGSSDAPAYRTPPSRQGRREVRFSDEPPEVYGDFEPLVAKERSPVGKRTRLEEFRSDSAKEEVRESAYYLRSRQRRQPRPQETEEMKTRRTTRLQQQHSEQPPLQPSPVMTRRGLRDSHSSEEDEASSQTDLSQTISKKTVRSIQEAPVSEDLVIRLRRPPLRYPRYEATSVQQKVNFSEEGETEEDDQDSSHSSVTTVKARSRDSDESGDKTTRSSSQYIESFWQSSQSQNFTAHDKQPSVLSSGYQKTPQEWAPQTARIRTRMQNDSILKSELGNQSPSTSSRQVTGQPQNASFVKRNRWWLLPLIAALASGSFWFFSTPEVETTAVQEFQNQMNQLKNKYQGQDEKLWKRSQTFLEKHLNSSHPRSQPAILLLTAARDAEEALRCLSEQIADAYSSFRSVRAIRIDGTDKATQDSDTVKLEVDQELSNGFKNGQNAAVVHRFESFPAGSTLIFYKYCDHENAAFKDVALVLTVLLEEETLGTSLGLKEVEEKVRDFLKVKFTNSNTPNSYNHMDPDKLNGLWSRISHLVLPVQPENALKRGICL
# [20] = target: Alpha-bungarotoxin (Bungarus multicinctus) (UniProt P60615); experiment: compounds binding labelled alpha-BTX control protein – biochemical, small-molecule microarray, Alexa647 label, 635/667 nm fluorescence, artefact control for SMM control protein annotation, profiling panel (AID 1117); details: alpha-BTX-A647 binding fluorescence, higher = more signal
# Sequence of Alpha-bungarotoxin (Bungarus multicinctus) (P60615 whole entry, looked up): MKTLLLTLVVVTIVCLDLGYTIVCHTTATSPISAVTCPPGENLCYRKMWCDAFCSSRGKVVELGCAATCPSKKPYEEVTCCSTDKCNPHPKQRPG
Structure (SMILES),composite z-score [1],composite z-score [2],composite z-score [3],z-score [4],composite z-score [5],composite z-score [6],composite z-score [7],composite z-score [8],composite z-score [9],composite z-score [10],composite z-score [11],z-score [12],composite z-score [13],composite z-score [14],composite z-score [15],composite z-score [16],composite z-score [17],composite z-score [18],composite z-score [19],composite z-score [20]
COc1ccc([Si](C)(C)[C@@H]2[C@@H](CC(=O)N3Cc4ccccc4C[C@H]3CO)O[C@]3(C(=O)N(Cc4cccc(N5C(=O)c6cccc7cccc5c67)c4)c4ccccc43)[C@H]2C)cc1,1.25,-0.199,0.208,0.93 (inactive),0.579,0.313,0.982,1.43,1.43,0.636,1.21,-3.68,0.98,0.937,1.46,-0.0685,-0.17,-0.237,0.83,0.886
COCCOC(=O)N1C(=O)[C@@]2(c3cc(C#CCCO)ccc31)[C@H](C(=O)Nc1nc3ccccc3s1)[C@H]1C(=O)O[C@H](c3ccccc3)[C@H](c3ccccc3)N1[C@@H]2c1ccccc1OCCO,1.42,0.331,0.411,0.0499 (inactive),1.12,1.08,0.561,1.11,0.452,0.923,0.792,-1.71,0.674,0.827,-0.112,-0.0025,0.0469,-0.588,0.811,1.45
CCOC(=O)c1ccc(NC(=O)O[C@H]2[C@H](OC(=O)Nc3ccc4c(c3)OCO4)[C@@H](OC(=O)Nc3ccc4c(c3)OCO4)[C@@H](OC)O[C@@H]2CO)cc1,1.41,0.164,0.157,-0.616 (inactive),1.4,1.33,0.308,1.49,0.624,0.51,1.27,1.5,0.48,0.517,-0.393,0.0321,-0.0664,1.08,1.52,0.908
COC(=O)c1c(CC[C@@H](CO)NC(=O)N[C@H](Cn2cc(C3(O)CCCCC3)nn2)C(C)C)oc(C(C)=O)c1C(=O)OC,0.997,-0.0398,-0.446,-1.66 (inactive),1.07,0.859,0.557,1.1,0.788,0.368,1.01,-0.415,0.724,0.169,-0.715,0.002,0.151,0.141,0.748,1.65
COC(=O)c1c2oc(c1C(=O)OC)C(=O)N(Cc1ccccc1)Cc1cn(nn1)C[C@H](Cc1ccccc1)NC(=O)N[C@H](CO)CC2,0.909,-0.0239,-0.342,-2.12 (inactive),0.247,0.278,0.0933,0.111,-0.0193,0.0809,0.196,-0.533,0.269,-0.201,-0.464,-0.0194,-0.367,-0.359,0.678,-0.129
CC(C)N1CC=CC23O[C@@H]4C=CCOC(=O)[C@@H]4[C@H]2C(=O)N(CCCO)[C@@H]3C1=O (stereo not given in full),1.95,-0.286,0.627,-3 (inactive),-0.0827,0.0274,-0.42,-0.123,-0.74,0.929,1.49,-0.223,-0.932,-0.373,0.731,-0.18,-0.123,-0.196,1.47,-0.381
C=CCOC(=O)[C@H]1[C@@H]2C(=O)O[C@@H](c3ccccc3)[C@@H](c3ccccc3)N2[C@@H](c2ccc(OCCOC(=O)[C@H]3C[C@H]4C(=O)N[C@@H](CC(C)C)C(=O)N4[C@H]3c3cccc(OCCO)c3)cc2)[C@]12C(=O)Nc1ccc(I)cc12,1.36,-0.122,0.18,0.642 (inactive),1.33,1.31,1.21,0.919,0.963,0.535,1.31,-1.51,1.08,0.621,0.0537,-0.168,-0.0769,-0.141,-0.302,0.473
CCCCN1CC=CC23O[C@@H]4/C=C\CCC(C)OC(=O)C4[C@H]2C(=O)N(C(CO)C(C)C)[C@@H]3C1=O (stereo not given in full),1.73,-0.207,-0.176,0.0563 (inactive),0.384,0.347,-0.474,0.167,0.125,1.14,-0.164,-0.768,-0.406,-0.708,-0.926,-0.0403,0.186,-0.278,1.36,-0.312
[N-]=[N+]=Nc1ccccc1[C@H]1OC(c2ccc(OCCCO)cc2)=N[C@@]1(CCS(=O)(=O)c1ccccc1)C(=O)NCCN1CCOCC1,1.35,-0.135,0.775,-0.0945 (inactive),1.41,1.21,0.131,1.19,0.248,0.903,1.4,0.517,-0.354,0.757,-0.368,0.0246,0.315,1.03,0.936,0.755
O=C1OCCC=C[C@H]2OC34C=CCN(Cn5nnc6ccccc65)C(=O)[C@H]3N(CCCCCCO)C(=O)[C@@H]4C12 (stereo not given in full),1.8,-0.0278,0.337,0.415 (inactive),-0.893,-0.357,-1.23,-0.822,-1.03,-0.157,-0.607,0.333,-1.51,-0.204,0.646,-0.208,-0.179,-0.142,-0.0637,-1.27
C=C(/C(=C/C[C@@H](OC(C)=O)c1cccc(OCCO)c1)c1cc(C(=O)OC)ccc1OC)C(C)C,0.628,0.153,-0.0171,-0.0584 (inactive),0.855,-0.298,-0.122,0.533,-0.35,0.632,0.522,-1.53,0.256,-0.343,-0.563,-0.221,-0.221,-0.223,0.189,0.215
